Assay results from the supplement of paper PMC11219838.

The molecules below were run on Caenorhabditis elegans L1 (N2) (assay: survival and reproduction score of C. elegans L1 (0: 0-10 living worms, 1: 11-20, 2: 21-50, 3: >50, 4: overgrown) (score 0-4); higher = more worms, less nematicidal, active = 1 or less; extreme values may be limits of the assay). Conditions: 60 µM; 6 days; temperature: 20 °C.
Outline: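 After compound was pinned to 60 µM final (0.6% v/v DMSO) into wells with roughly 20 synchronized C. elegans N2 L1s and E. coli HB101 in liquid NGM, the sealed 96-well plates were shaken at 200 rpm for 6 days at 20 °C. Under a dissection microscope, survival and reproduction were graded ordinally by living worms per well. A grade of 0 stood for 0–10 worms and 4 for overgrown, starved wells; two biological replicates were averaged.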

Compound	survival and reproduction score
CCCOc1ccc(-c2nc(-c3cccnc3)no2)cc1	0 (active)
Ic1cccc(-c2nc(-c3cccnc3)no2)c1	4 (inactive)
O=C(CSc1nnc(-c2ccco2)o1)c1ccccc1	4 (inactive)
Cc1cc(OCc2nc(-c3cccnc3)no2)c(C)c(C)c1Br	4 (inactive)
COc1ccccc1-c1nc(-c2ccccc2Cl)no1	4 (inactive)
COc1ccc(-c2nnc(SCC(=O)Nc3ccc(Br)c(C)c3)o2)cc1	4 (inactive)
Cc1c(C(=O)CSc2nnc(-c3ccccc3)o2)c2ccccc2n1C	4 (inactive)
Cc1cccc(-c2noc(-c3cccc(Br)c3)n2)c1	4 (inactive)
Brc1cccc(-c2nc(-c3cccnc3)no2)c1	4 (inactive)
COc1cccc(-c2noc(-c3c(F)cccc3F)n2)c1	4 (inactive)
COc1nc(C)ccc1-c1noc(-c2ccc(Cl)cc2)n1	4 (inactive)
COc1ccccc1-c1nnc(SCc2ccccc2C#N)o1	4 (inactive)
O=C(NCCc1ccccc1)c1ccccc1-c1nc(-c2ccccc2Cl)no1	4 (inactive)
C=CCSc1nnc(-c2ccc(Br)cc2)o1	0 (active)
O=C(CSc1nnc(-c2ccccc2)o1)NC1CCCCC1	4 (inactive)
O=C(c1ccccc1-c1nc(-c2ccc(F)cc2)no1)N1CCCC1	4 (inactive)
Clc1ccccc1-c1nc(-c2ccc3c(c2)OCO3)no1	4 (inactive)
Cc1ccc(C(=O)CSc2nnc(-c3ccco3)o2)o1	4 (inactive)
COc1ccc(-c2nnc(SCC(=O)Nc3ccc(C)cc3Br)o2)cc1	4 (inactive)

Compound	survival and reproduction score
COc1ccc(-c2nnc(SCC(=O)Nc3ccc(Cl)cc3C)o2)cc1	4 (inactive)
COc1nc(-c2ccc(C)cc2)ccc1-c1noc(-c2cccc(C)c2)n1	4 (inactive)
COc1ccccc1CC(=O)Nc1ccc(-c2noc(-c3ccc(Cl)cc3)n2)cc1	4 (inactive)
O=C(CSc1nnc(-c2ccccc2)o1)NCc1ccccc1	4 (inactive)
CCCCC(=O)Nc1ccccc1-c1nc(-c2cccnc2)no1	4 (inactive)
Cc1ccc(NC(=O)CSc2nnc(-c3ccc(C(C)(C)C)cc3)o2)c(C)c1	2 (inactive)
Brc1ccc(-c2noc(-c3ccc(Br)o3)n2)o1	0.5 (active)
Cc1ccc(C(=O)CSc2nnc(-c3ccccc3)o2)cc1	4 (inactive)
O=C(Nc1ccc(-c2noc(COc3ccccc3)n2)cc1)c1ccc(F)cc1	1 (active)
Brc1ccc(OCc2nc(-c3ccncc3)no2)cc1	4 (inactive)
COc1cccc(CSc2nnc(-c3ccco3)n2C)c1	2 (inactive)
Cc1ncc2c(c1-c1noc(-c3ccccc3)n1)CCC2	4 (inactive)
O=C(Nc1ccccc1-c1nc(-c2ccncc2)no1)c1ccccc1Cl	4 (inactive)
CC(=O)c1c(C)cc(C)c(CSc2nnc(-c3ccco3)o2)c1C	4 (inactive)
Cc1ccc(-c2nnc(SCC(=O)Nc3nccs3)o2)cc1	4 (inactive)
Fc1ccc(-c2noc(-c3ccc(Br)cc3)n2)cc1	0 (active)
COc1ccc(CC(=O)Nc2ccc(-c3noc(-c4ccccc4Br)n3)cc2)cc1	4 (inactive)
COc1ccc(-c2noc(CSc3nc4cc(C)ccc4[nH]3)n2)cc1	4 (inactive)
O=C(CSc1nnc(-c2ccc(Cl)cc2)o1)c1ccccc1	4 (inactive)
